Activity calls are given as the source filed them.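 The calls were made as follows: active = peak inhibition of the KCNQ2 potassium channel above 30% at some tested dose, plus a fitted dose response curve; inactive = no inhibition at any dose, or no curve.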
Target: Potassium voltage-gated channel subfamily KQT member 2 (Rattus norvegicus) (UniProt O88943)
Assay: blockade of KCNQ2 thallium flux – cell-based, FluxOR thallium flux, CRC set 2, selectivity assay for KCNK9 inhibitor project, SAR follow-up (AID 588800)
Details: KCNQ2-expressing cells; series mostly up to 30 µM; thallium flux ratio, lower = inhibition: at the top concentration

Sequence of Potassium voltage-gated channel subfamily KQT member 2 (Rattus norvegicus) (O88943 whole entry, looked up): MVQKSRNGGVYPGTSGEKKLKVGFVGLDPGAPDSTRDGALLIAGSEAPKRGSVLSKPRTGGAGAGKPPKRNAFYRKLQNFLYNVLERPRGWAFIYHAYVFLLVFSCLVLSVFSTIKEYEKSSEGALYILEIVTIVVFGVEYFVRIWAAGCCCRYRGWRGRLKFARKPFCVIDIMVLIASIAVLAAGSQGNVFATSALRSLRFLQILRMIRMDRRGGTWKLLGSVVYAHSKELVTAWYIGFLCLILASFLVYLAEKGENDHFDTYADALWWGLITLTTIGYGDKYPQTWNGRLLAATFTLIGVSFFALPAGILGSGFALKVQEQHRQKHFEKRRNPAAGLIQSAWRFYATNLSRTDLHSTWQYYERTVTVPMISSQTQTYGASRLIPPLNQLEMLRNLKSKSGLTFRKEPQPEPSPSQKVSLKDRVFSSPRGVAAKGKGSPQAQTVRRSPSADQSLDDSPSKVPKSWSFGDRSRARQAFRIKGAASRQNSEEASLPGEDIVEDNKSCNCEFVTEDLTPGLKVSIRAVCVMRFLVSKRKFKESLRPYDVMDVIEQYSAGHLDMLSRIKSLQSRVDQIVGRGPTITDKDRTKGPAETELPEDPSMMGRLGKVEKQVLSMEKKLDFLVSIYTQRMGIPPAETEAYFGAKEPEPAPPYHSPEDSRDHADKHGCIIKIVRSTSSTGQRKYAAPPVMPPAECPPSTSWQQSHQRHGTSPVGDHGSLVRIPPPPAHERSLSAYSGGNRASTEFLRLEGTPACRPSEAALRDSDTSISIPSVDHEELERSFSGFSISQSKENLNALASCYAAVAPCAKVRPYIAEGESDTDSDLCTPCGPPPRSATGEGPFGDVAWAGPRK

Thallium flux ratio, lower = inhibition, inactive:
Cc1cccc(C(=O)Nc2cccc(NC(=O)C3CCCCC3)c2)c1 0.167, CCOc1ccc(NC(=O)c2cccc(NC(=O)C3CCCC3)c2)cc1 0.179, CCOc1ccccc1C(=O)Nc1cccc(NC(=O)c2ccccc2C(F)(F)F)c1 0.177, COc1ccccc1-c1n[nH]c(=S)n1C(C)C1CC2CCC1C2 (stereo not given) 0.173, COc1ccccc1NC(=O)c1cccc(NC(=O)C2CCCCC2)c1 0.174, O=C(Nc1cccc(NC(=O)c2ccco2)c1)c1ccccc1 0.214, COc1ccccc1C(=O)Nc1cccc(NC(=O)c2ccccc2OC(F)(F)F)c1 0.183, CCOc1ccccc1NC(=O)c1cccc(NC(=O)c2ccccc2Cl)c1 0.15, CCOc1ccccc1NC(=O)c1cccc(NC(=O)c2ccccc2OC(F)(F)F)c1 0.182, CC(C1CC2CCC1C2)n1c(-c2ccc(Cl)cc2)n[nH]c1=S (stereo not given) 0.206, O=C(Nc1cccc(NC(=O)c2cccc(F)c2)c1)c1ccccc1 0.2, O=C(Nc1cccc(NC(=O)c2ccc(F)cc2)c1)c1ccccc1 0.185, CC(C1CC2CCC1C2)n1c(C2CCOC2)n[nH]c1=S (stereo not given) 0.177, Cc1cccc(C(=O)Nc2ccccc2NC(=O)c2ccccc2)c1 0.143, O=C(Nc1cccc(NC(=O)c2ccccn2)c1)c1ccccc1 0.202, CC(C1CC2CCC1C2)n1c(-c2ccco2)n[nH]c1=S (stereo not given) 0.2, CCOc1ccccc1NC(=O)c1cccc(NC(=O)c2cccc(C(F)(F)F)c2)c1 0.173, COc1ccccc1NC(=O)c1cccc(NC(=O)c2ccccc2OC)c1 0.172, CC(C1CC2CCC1C2)n1c(-c2ccccc2Cl)n[nH]c1=S (stereo not given) 0.165, CC(C)n1c(-c2ccco2)n[nH]c1=S 0.167, Cc1cccc(C(=O)Nc2cccc(NC(=O)c3cccc(Cl)c3)c2)c1 0.163, S=c1[nH]nc(-c2ccco2)n1CC1CCCCC1 0.16, COc1ccccc1C(=O)Nc1cccc(NC(=O)c2ccccc2)c1 0.162, COc1ccccc1C(=O)Nc1cccc(NC(=O)c2ccccc2C(C)C)c1 0.177, COc1ccccc1NC(=O)c1cccc(NC(=O)CC2CCCC2)c1 0.162, Cc1cccc(C(=O)Nc2cccc(NC(=O)c3ccncc3)c2)c1 0.163, O=C(Nc1cccc(NC(=O)c2ccncc2)c1)c1ccccc1 0.191, Cc1cccc(C(=O)Nc2cccc(NC(=O)c3cccc(C(F)(F)F)c3)c2)c1 0.155, CC(C1CC2CCC1C2)n1c(-c2cccc(Cl)c2)n[nH]c1=S (stereo not given) 0.207, CCOc1ccccc1NC(=O)c1cccc(NC(=O)C2CCCO2)c1 (stereo not given) 0.195, O=C(Nc1cccc(NC(=O)c2ccc(Cl)cc2)c1)c1ccccc1 0.153, O=C(Nc1cccc(NC(=O)c2ccccc2)c1)c1ccccc1 0.154, Cc1cccc(S(=O)(=O)Nc2cccc(NC(=O)c3ccccc3)c2)c1 0.195, Cc1cccc(C(=O)Nc2cccc(NC(=O)c3ccco3)c2)c1 0.192

outcome, inactive:
O=C(Nc1cccc(NC(=O)c2ccc(C(F)(F)F)cc2)c1)c1ccccc1

Reference: PubChem BioAssay AID588800 (Johns Hopkins Ion Channel Center, 2011)
